# High-throughput results deposited in PubChem BioAssay by National Center for Advancing Translational Sciences (NCATS).
# Many of the other results were omitted from the sample, so hits are more common in it than they were.
# TDP1 cell noCPT: qHTS for Inhibitors of human tyrosyl-DNA phosphodiesterase 1 (TDP1): qHTS in cells in absence of CPT | Potency, µM (doses to about 46.2 µM), without a hit: top-dose activity change, negative = growth inhibition, hits mostly inhibitors | hit rate 15% among 420,000 | AID 686978, 2013 | DT40 Tdp1-/- hTDP1 cells, no CPT, ATP luminescence, 48 h; further: potency means the concentration at half of the fitted maximal effect; nearly all actives have a fitted effect of over 55% in size
#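 A cellular qHTS used chicken DT40 cells lacking endogenous Tdp1 but carrying stably transfected human TDP1. Compounds were applied without camptothecin, and cell growth kinetics were judged by ATP-dependent luminescence after ≥48 hr.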
# IL1B secr inh: inhibitors of inflammasome signaling (IL-1 beta secretion) | THP-1 LPS/ATP IL-1B secretion, AlphaLISA, 16 h; hits give low values | activity change, % at 57.5 µM | hit rate 4.7% among 360,000; in the data active means activity change below about -50%; inconclusive means mostly about -30% to -49%
#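 Secreted IL-1B measured by AlphaLISA bead assay after 16 h compound exposure of THP-1 cells; compounds (final up to 57.5 uM) added 1 h before LPS (250 ng/mL) and ATP (1.25 mM) stimulation; lower signal means less secretion.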
# HT1080-NT tox: kills 2HG-producing HT-1080-NT fibrosarcoma cells. hit rate 1.6% among 360,000. HT-1080-NT fibrosarcoma viability, CellTiter-Glo ATP luminescence, 48 h. Potency, µM (titrated, usually from 46.1 µM), inactives show top-dose activity, negative = less viability, most hits filed as cytotoxic;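 further: NT is the 2HG producing partner of a matched IDH1 knockdown line; potency means the concentration at half of the fitted maximal effect; 0% = DMSO-treated cells and -100% = media-only wells without cells; nearly all actives have a fitted effect of over 55% in size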
#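 Fibrosarcoma NT cells, 750 per well in 5% FBS RPMI, were exposed to compound for 48 hours. Viability: CellTiter-Glo luminescence.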
# HT1080 IDH1KD tx: HT-1080 IDH1 knockdown cell toxicity (counter line) | Potency, µM (top dose mostly 46.1 µM), inactives show at the highest dose activity, negative = toxicity, hits mostly cytotoxic | hit rate 2% among 360,000 | HT-1080 IDH1 knockdown viability, ATP luminescence, 48 h;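 further: potency means the concentration at half of the fitted maximal effect; 0% = DMSO wells and -100% = cell-free medium wells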
#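 Assay cells: HT-1080 with IDH1 knockdown, 750 per well, RPMI/5% FBS. Exposure: 48 h at 37 °C following 2 h pre-incubation. Read: CellTiter-Glo luminescence; fitted concentration-response, curve class assigned.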
# ALOX12 inh: ALOX12 (human) lipoxygenase inhibition. hit rate 1.1% among 580,000. purified 12hLO, xylenol orange hydroperoxide absorbance. Potency, µM (doses to about 108 µM), without a hit: at the top dose activity change, negative = inhibition, actives largely listed as inhibitors. P18054; further: potency means the concentration at half of the fitted maximal effect
# Target sequence (P18054 whole entry, looked up): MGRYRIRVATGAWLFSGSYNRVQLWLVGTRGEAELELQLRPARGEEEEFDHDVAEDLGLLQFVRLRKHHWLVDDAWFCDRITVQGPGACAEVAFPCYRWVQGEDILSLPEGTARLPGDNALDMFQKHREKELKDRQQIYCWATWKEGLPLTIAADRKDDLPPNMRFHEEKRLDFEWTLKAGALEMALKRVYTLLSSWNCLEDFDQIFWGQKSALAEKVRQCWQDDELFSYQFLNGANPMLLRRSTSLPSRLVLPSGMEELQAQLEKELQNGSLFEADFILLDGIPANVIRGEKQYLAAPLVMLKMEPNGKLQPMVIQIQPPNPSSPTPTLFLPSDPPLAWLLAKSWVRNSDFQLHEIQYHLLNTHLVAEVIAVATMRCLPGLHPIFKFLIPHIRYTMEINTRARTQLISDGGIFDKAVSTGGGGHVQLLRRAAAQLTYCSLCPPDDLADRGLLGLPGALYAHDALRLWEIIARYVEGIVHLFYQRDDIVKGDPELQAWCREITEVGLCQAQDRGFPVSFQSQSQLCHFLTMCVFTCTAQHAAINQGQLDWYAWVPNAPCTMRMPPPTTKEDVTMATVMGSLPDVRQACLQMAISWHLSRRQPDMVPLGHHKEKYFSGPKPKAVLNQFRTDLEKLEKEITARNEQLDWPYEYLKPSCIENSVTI
#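 Purified human 12hLO (150 nM final) in 25 mM Hepes, 0.01% Triton X-100, pH 7.0 was preincubated 15 min at room temperature with compound. Then 40 uM arachidonic acid was added, 30 min. Hydroperoxide was read by Fe-XO absorbance ratio 573/405 nm.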
# TDP1 cell CPT: growth inhibition of DT40 Tdp1-/-;hTDP1 cells with camptothecin (screen for TDP1 inhibitors); chicken DT40 Tdp1-/-;hTDP1 cells + 20 nM CPT, ATP luminescence, 48 h; Potency, µM (titrated, usually from 46.2 µM), for the others: at the highest dose activity change, negative = growth inhibition, most hits filed as inhibitors; hit rate 12% among 420,000; AID 686979; further: potency means the concentration at half of the fitted maximal effect; nearly all actives have a fitted effect of over 55% in size
#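 Chicken DT40 Tdp1-/- cells complemented with human TDP1, 400 cells/well, exposed to compounds plus 20 nM camptothecin for at least 48 h at 37 C; viability read as ATP content by CellTiter-Glo luminescence.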
# The depositor's hits bear a star; ? = inconclusive; . = no result shown; [ ] = dose if it differs, or a comment. Unless noted, the call rests on the fitted dose curve; in most records, active means well fitted curve in the direction sought with a large enough effect; inconclusive means small, poorly fitted or top-dose-only effect, or another doubt; inactive means no such curve, though single readings can be large; an effect the other way counts as inactive or inconclusive. Unless noted, on the % scale 0 is the no-effect control and ±100 the full control effect.
SMILES,TDP1 cell noCPT,IL1B secr inh,HT1080-NT tox,HT1080 IDH1KD tx,ALOX12 inh,TDP1 cell CPT
CC(C)(O)C#Cc1ccc([C@@H]2C[C@H]3CN(c4ccccc4)C(=O)[C@]34CCCN24)s1,?,-72*,-23%,?,-12%,-24%
CSc1ccc(CN2C(=O)CN(S(C)(=O)=O)CC2(C)C(=O)NCc2ccc(Cl)cc2)cc1 (configuration not stated),.,.,.,.,-19%,.
Cc1ccc(NN2C(=O)C=C(c3ccccc3)C2=O)cc1,7.3µM*,-28,23µM*,16µM*,?,5.8µM*
N#C/C(=C\c1c(N2CCCCC2)nc2ccccn2c1=O)C(=O)NC1CCS(=O)(=O)C1 (configuration not stated),-8%,-6,9%,8%,-23%,-3%
CCCS(=O)(=O)N1CCC(C(=O)N2CCC(Cc3ccccc3)CC2)CC1,21µM*,-18,1%,0%,388%,18µM*
COc1ccc(-c2nc3ccc(NC(=O)COC(C)=O)cc3c(=O)n2Cc2ccccc2)cc1COc1ccc(NC(C)=O)cc1,11µM*,.,-13%,-7%,.,?
COc1ccccc1-c1cn2c(n1)CO[C@@H](CNC(=O)COc1ccccc1)C2,.,.,.,.,3%[176 µM],.
CC1=C(C(=O)N2CCCCCC2)CC(CC(=O)NCCCN(C)C)C(=O)N1Cc1ccccc1 (configuration not stated),24%,-19,8%,24%,31%,5%
O=C(NCc1cccc(Cl)c1)c1cccc2c(-c3cccnc3)coc12,?,?,-14%,-25%,0%,16µM*
O=c1c2ccccc2nc(-c2ccoc2)n1CCc1ccccc1,6.5µM*,-4,-25%,-1%[9.24 µM],?,7.3µM*
Cc1ccccc1/C=C1\Cc2ccccc2C1=O,.,.,.,.,-27%,.
O=c1c2ccccc2nnn1CSc1nnc(C2COc3ccccc3O2)n1-c1ccccc1 (configuration not stated),?,13,-16%,-15%,0%,21µM*
Cc1ccc(SC2CCN(Cc3cc4n(n3)CCNC4)CC2)cc1,.,.,.,.,16%,.
CC1CN(C(=O)Nc2ccc(C(=O)NCc3cccc(F)c3)cc2)c2ccccc2S1 (configuration not stated),18µM*,.,.,.,0%,?
CCC(Nc1ccc(-c2nc(-c3cccnc3)no2)cc1[N+](=O)[O-])c1ccccc1 (configuration not stated),?,.,.,.,-8%,?
COc1cc(C(=O)/C=C/c2cccnc2)ccc1O,18µM*,-99*,?,?,?,?
CC(C)c1ccc(CCCN)cc1,.,.,.,.,42%,.
Cc1ccccc1N=Nc1c(O)n(C)c2ccccc12,23µM*,19,3%,-8%,0%,?
Cc1ccc(S(=O)(=O)c2cc3c(=O)n4ccccc4nc3n(CCc3ccccc3)c2=N)cc1,16µM*,6,8%,6%,-7%,?
CC1=C(C(=O)OC(C)C)C(c2ccc(Cl)c(Cl)c2)CC(=O)N1 (configuration not stated),.,.,.,.,-7%,.
Cn1cnc([N+](=O)[O-])c1Cl,?,-95*,12%,12%,9%,?
Cc1cc(C)n(-c2ccc(C(=O)Nc3cc(S(=O)(=O)N(C)C)ccc3Cl)cc2)n1,?,-24,-2%,-7%,?,16µM*
COc1ccc(-c2cnc3[nH]cc(CC(=O)NCc4cccnc4)c3c2)cc1OC,.,.,.,.,15%[176 µM],.
O=C(NC1CCCC1)C1CCCN(c2ncnc3nc[nH]c23)C1 (configuration not stated),.,.,.,.,1%,.
CCN1C(=O)S/C(=C/c2ccc(Oc3ccc([N+](=O)[O-])cn3)c(OC)c2)C1=O,13µM*,13,?,3%,6%,?
SMILES,TDP1 cell noCPT,IL1B secr inh,HT1080-NT tox,HT1080 IDH1KD tx,ALOX12 inh,TDP1 cell CPT
Cn1c(Cn2cccn2)nnc1C1CC(NC(=O)CN2CCCC2=O)C1 (configuration not stated),.,.,.,.,8%,.
O=C(Cc1ccsc1)N1CCC(c2noc(C3CC3)n2)C1 (configuration not stated),.,.,.,.,28%,.
O=c1c2nnn(Cc3cccc(Cl)c3)c2ncn1Cc1nc(-c2ccccc2)no1,.,.,.,.,4%,.
CCN(CC)S(=O)(=O)N(C)CC1COc2ccccc2O1 (configuration not stated),.,.,.,.,28%,.
CCOC(=O)c1ccc(NC(=O)c2cnn(-c3ccc(C)cc3C)c2C2CCN(C(=O)OC(C)(C)C)CC2)cc1,16µM*,.,.,.,-17%,?
Cn1c(=O)c(Nc2ccc(O)cc2)c2c3c(cccc31)C(=O)c1ccccc1-2,2.6µM*,?,-23%,-19%,0%,3.7µM*
CC(C)(C)NC(=O)c1cc(F)ccc1I,.,.,.,.,-22%,.
CC(OC(=O)c1cccc([N+](=O)[O-])c1)C(=O)N1CCc2ccccc21 (configuration not stated),?,35,-1%,-1%,189%,?
c1cn(-c2ncnc3ccc(-c4ccoc4)cc23)cn1,23µM*,.,.,.,-30%,18µM*
CCCCc1nnc(NC(=O)C2CCN(c3ncnc4sc(C)c(C)c34)CC2)s1,?,31,-7%,7%,-22%,?
O=C(C1=C[C@H](C2CC2)C[C@H](OCCCCO)O1)N1CCOCC1,-3%,8,-5%,-1%,-1%,6%
O=C(Nc1nnc(-c2cccs2)s1)C1CC1,-1%,14,-13%,3%,1%,18%
CN(Cc1ccco1)C(=O)CCNS(=O)(=O)c1ccc2c(c1)CCN2C(=O)C1CC1,.,.,.,.,-5%,.
Cc1cc(C)nc(-n2nc(C)cc2Nc2ccccc2)n1,5.2µM*,0,-20%,-15%,-9%,2.6µM*
CCOc1cc(/C=C(/C#N)c2nc3ccccc3[nH]2)ccc1Oc1ccc([N+](=O)[O-])cn1,?,?,-13%,0%,?,13µM*
COc1ccc(NC(=O)c2cc(-c3cc(F)ccc3OC)n[nH]2)c(C)c1,?,?,-22%,-13%,12%,?
COc1cc(/C=C2/SC(=O)N(CC(=O)N3CCCC3)C2=O)ccc1Oc1ccc([N+](=O)[O-])cn1,21µM*,-63*,-1%,-3%,44%,?
Cc1ccc(S(=O)(=O)N(C)C)cc1C(=O)NCc1coc(-c2cccs2)n1,.,.,.,.,-11%,.
NNC(=O)c1cc2cc3ccccc3nc2s1,?,-3,?,?,13%,5.2µM*
O=C1N[C@H](CCC(=O)N2CCC(c3nnc4ccccn34)CC2)C(=O)Nc2ccccc21,.,.,.,.,41%,.
